# Laboratory results published in the supplement of paper PMC6555819.
# Columns and labels:
# Test in all cases: PBM binding z-score (relative to random genomic background probes); higher = stronger binding; sequences stand for … in GC…GCGATTGACAGCGTAGAATGAAGG
# [1] = system: FXR:RXRa (NR concentration 270 nM, RXRa partner concentration 90 nM)
# Summary of the method: (§1)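 The probes on custom Agilent 4×180K protein-binding microarrays were double-stranded, with 34-nt variable regions bearing direct-repeat seeds, single-nucleotide variants, half-site ablations and random human genomic background sequences. Incubation lasted 1 h with ligand-free nuclear receptor dimers in PBS pH 7.4, 2% milk, 0.02% Triton X-100, 1 mM DTT, 0.2 mg/mL BSA and 0.4 mg/ml salmon testes DNA. Antibodies against each partner (one per run) detected bound dimers, and fluorescence scans were regression-normalized. Binding z-scores take the random background probes as reference.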
# [2] = system: LXRa:RXRa (NR concentration 270 nM, RXRa partner concentration 90 nM)
# Summary of the method: as §1
# [3] = system: LXRa homodimer (NR concentration 270 nM)
# Summary of the method: as §1
# [4] = system: LXRb:RXRa (NR concentration 270 nM, RXRa partner concentration 90 nM)
# Summary of the method: as §1
# [5] = system: LXRb homodimer (NR concentration 270 nM)
# Summary of the method: as §1
# [6] = system: PPARa:RXRa (NR concentration 270 nM, RXRa partner concentration 90 nM)
# Summary of the method: as §1
# [7] = system: PPARg:RXRa (NR concentration 180 nM, RXRa partner concentration 90 nM)
# Summary of the method: as §1
# [8] = system: PPARg:RXRa 270nM:90nM, anti-RXR (NR concentration 270 nM, RXRa partner concentration 90 nM)
# Summary of the method: as §1
# [9] = system: PPARg:RXRa 30nM:10nM, anti-RXR (NR concentration 30 nM, RXRa partner concentration 10 nM)
# Summary of the method: as §1
# [10] = system: PPARg:RXRa 90nM:30nM, anti-RXR (NR concentration 90 nM, RXRa partner concentration 30 nM)
# Summary of the method: as §1
# [11] = system: PPARg:RXRa DBDmut IVT, anti-RXR (DBD mutation: RXRa K156A/R161A, NR concentration 270 nM, RXRa partner concentration 90 nM)
# Summary of the method: as §1
# [12] = system: PPARg:RXRa IVT, anti-PPARg (NR concentration 270 nM, RXRa partner concentration 90 nM)
# Summary of the method: as §1
# [13] = system: PPARg DBDmut:RXRa IVT, anti-PPARg (DBD mutation: PPARg1 K132A/R137A, NR concentration 270 nM, RXRa partner concentration 90 nM)
# Summary of the method: as §1
# [14] = system: PPARg DBDmut IVT, anti-PPARg (DBD mutation: PPARg1 K132A/R137A, NR concentration 270 nM)
# Summary of the method: as §1
# [15] = system: PPARg homodimer (NR concentration 180 nM)
# Summary of the method: as §1
# [16] = system: PXR:RXRa (NR concentration 270 nM, RXRa partner concentration 90 nM)
# Summary of the method: as §1
# [17] = system: PXR homodimer (NR concentration 270 nM)
# Summary of the method: as §1
# [18] = system: RARa:RXR (NR concentration 270 nM, RXRa partner concentration 90 nM)
# Summary of the method: as §1
# [19] = system: RARa homodimer (NR concentration 270 nM)
# Summary of the method: as §1
# [20] = system: RARb:RXRa (NR concentration 270 nM, RXRa partner concentration 90 nM)
# Summary of the method: as §1
Sequence,PBM binding z-score [1],PBM binding z-score [2],PBM binding z-score [3],PBM binding z-score [4],PBM binding z-score [5],PBM binding z-score [6],PBM binding z-score [7],PBM binding z-score [8],PBM binding z-score [9],PBM binding z-score [10],PBM binding z-score [11],PBM binding z-score [12],PBM binding z-score [13],PBM binding z-score [14],PBM binding z-score [15],PBM binding z-score [16],PBM binding z-score [17],PBM binding z-score [18],PBM binding z-score [19],PBM binding z-score [20]
CTACCAAGGGGAACAAGGTCGTTGATTACTATTC,0.208,0.398,0.166,1.28,-0.298,1.24,0.284,0.325,0.0626,0.258,0.796,0.857,-0.93,0.266,0.795,1.46,1.29,1.16,-0.123,0.601
TCATATAGGTAATACAGGTTAAAGTCGGCATCTA,1.72,2.72,2.2,1.82,0.603,2.28,1.93,2.74,4.37,3.53,4.34,3.27,1.19,1.83,1.52,1.32,0.749,1.97,1.97,0.992
TCATATAGATAAACAGGTGAAAGTCCGTAAGTTA,1.22,1.04,0.611,1.09,0.473,1.69,1.41,2.83,4.51,3.77,2.87,1.36,0.902,1.03,1.33,1.07,0.573,1.37,1.53,0.536
TCGAGTAGGTTACCAATGGCGCATTCAGCTTTCT,0.273,0.571,-0.489,0.382,-0.736,0.977,0.185,1.23,1.11,1.17,3.69,2.51,0.479,-0.462,-0.236,0.00763,-0.811,0.064,-0.676,0.628
ATCTCTAGGTAAACGTTCAGTGAATCCCGAGGAT,-0.236,-0.144,-0.301,-0.282,0.657,0.613,1.14,2.17,1.01,1.75,3.11,2.05,0.531,0.761,0.198,-0.434,-0.237,-0.544,-0.155,0.26
GCTAGCAGGCCATTTGGGTCACCCAATGACGGGC,0.339,-0.142,-0.557,0.0231,-1.02,1.67,0.947,0.784,-0.28,0.167,1.07,2.71,-0.843,-0.885,-0.136,0.692,0.0143,1.02,-0.844,1.62
CATACAGGTTCAGCTAGGCCAGAGTAGGGACGGC,0.788,1.03,-0.0766,0.293,-0.03,1.21,0.629,0.338,-0.155,0.0738,-0.2,0.213,0.171,0.0145,0.268,0.759,0.121,0.691,-0.0156,1.44
CGTCCAAGGTCAGCAGGTCAGTCAAAGCGACGTG,5.86,4.15,0.724,3.27,-0.456,4.84,4.14,4.59,0.878,3.11,2.82,3.69,0.0784,-0.246,3.64,3.71,0.514,4.81,0.95,5.08
GGAACGCGGGCATTCGAGTTGATAGCATGGCGAT,-0.388,-0.465,-0.588,-1.04,-1.3,-1.13,-0.044,-0.711,-0.908,-0.624,-0.393,-0.666,-1.41,-1.44,-1.1,-0.103,-0.449,-0.652,-1.13,-0.209
CCTCGGAAGACAACAGGAGGTCAGAGCTGCCAGA,0.802,1.66,1.65,1.31,-0.201,1.62,0.36,0.247,-0.599,-0.387,-0.389,-0.416,-0.399,-1.87,1.38,1.62,0.458,2.01,0.559,1.81
ACTATTAGTTGAGACGAGGGCAATCGATAGGTTG,0.46,0.333,-0.168,0.136,-0.0649,0.253,0.627,0.107,0.45,0.23,0.458,0.2,0.805,0.52,0.357,1.46,0.418,1.25,0.603,0.918
CGTCCAAGGTCAGGGTCAGTGAAAGAGACTCGAA,6.11,3.93,-0.0372,3.66,0.128,5.11,4.59,4.52,1.28,2.98,2.17,3.09,0.335,-0.416,2.66,3.7,0.71,4.22,1.34,5.2
TAGCCTAGGTAATGGGCCAGTATACCACGCGAAC,-0.654,-0.856,-0.526,-0.351,-0.976,-0.193,0.503,0.264,-0.0812,-0.179,-0.319,0.78,-0.42,-0.561,-0.148,-0.351,-0.609,-0.221,-0.573,-0.295
ACTAGCAGGCCAAGTTTGGGTCACTAAAACAAAG,0.0701,0.104,-0.274,0.749,-0.496,1.58,0.26,0.637,-0.145,0.427,0.86,1.41,-0.183,-0.616,0.00653,0.707,-0.272,1.49,-0.238,1.79
GCTCGGAGGAGAAGGTCAGAGCTTTGTCCGTAGA,0.655,0.736,-0.584,0.516,-1.44,1.79,-0.0558,0.967,-0.721,0.353,-0.348,0.169,-0.938,-2.35,0.184,1.06,-1.02,1.58,-1,2.3
CCTAATAGTTGACCATAAGGGCAACCGAAGCTCG,0.919,0.486,0.29,0.606,0.214,0.827,0.664,0.43,0.117,0.37,-0.0162,0.473,0.327,0.353,1.09,0.821,0.596,1.27,1.46,1.72
CCTGATAGGTCATGGTCAGCTAATCTACAGTATG,5.33,4.19,0.689,3.39,0.182,4.96,3.65,3.99,1.25,2.81,3.61,2.99,1.15,0.715,2.24,2.79,0.473,4.02,1.43,4.18
TCTATTTGTTGATTAGGGCAACCGAAACAGCGGA,0.7,0.785,0.435,0.575,1.08,0.93,0.259,2.04,3.98,2.81,1.93,1.79,1.53,1.99,1.59,0.675,0.358,0.837,1.13,1.09
